According to PubChem BioAssay AID686978 (National Center for Advancing Translational Sciences (NCATS), 2013):
Screen size: about 420,000 compounds; about 64,000 (15%) were called active. Roughly 27% stayed inconclusive and do not appear here. Calls come from the whole dose curve; as a rule, active = well fitted inhibition curve with a large enough effect; inconclusive = small, poorly fitted or top-dose-only effect; inactive = flat fitted curve, though single readings scatter. These entries were drawn from the full list. Where a call stands in place of a potency, no number is given.

Experiment: qHTS for Inhibitors of human tyrosyl-DNA phosphodiesterase 1 (TDP1): qHTS in cells in absence of CPT; note: nearly all actives have a fitted effect of over 55% in size
Details: DT40 Tdp1-/- hTDP1 cells, no CPT, ATP luminescence, 48 h; activity change, negative = growth inhibition: at 46.2 µM (top of the series)
Procedure, shortened: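 A cellular qHTS used chicken DT40 cells lacking endogenous Tdp1 but carrying stably transfected human TDP1. Compounds were applied without camptothecin, and cell growth kinetics were judged by ATP-dependent luminescence after ≥48 hr.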
Potency is the fitted concentration of half-maximal effect.

Compound	Potency
CCCCC1=CC2=CC(=O)C(C)(OC(=O)CC)C(=O)C2=CN1CCCOC(C)C (stereo not drawn)	inactive
CC1=NN(C(N)=S)C(=O)C1N=Nc1cc(Cl)ccc1Cl (stereo not drawn)	3.66 µM (active)
COc1ccc(C2OC(CCc3ccccc3)Cc3[nH]c(=S)[nH]c(=O)c32)cc1 (stereo not drawn)	18.4 µM (active)
COCCNc1ncnc2c1ncn2[C@H]1CN(Cc2ccc(OC)cc2)C[C@@H](CO)O1	inactive
Cc1cc2c(cc1C)NC1(C[C@H]3CCC(=O)N4CC[C@@H](C1)[C@@H]34)C(=NC(C)(C)CC(C)(C)C)N2 (stereo partly drawn)	20 µM (active)
CCN1CCCC1CNC(=O)Cn1cnc2ccc(S(=O)(=O)N3CCC(C)CC3)cc2c1=O (stereo not drawn)	inactive
Cc1cc(-c2ccc(S(=O)(=O)N3CCN(c4cccc(C(F)(F)F)c4)CC3)s2)on1	inactive
CCOC(=O)c1cccc(NC(=O)CCn2nnc3ccccc32)c1	inactive
CCNC(=O)C1(C)CCN(Cc2ccc(C(=O)OCC)o2)C1 (stereo not drawn)	inactive
COc1ccc(NC(=O)c2ccco2)cc1NC(=O)c1ccc(C#N)cc1F	inactive
CC(=O)Nc1cccc(C(=O)OCC(=O)Nc2nnc(-c3ccccc3)o2)c1	inactive
CCOc1ccccc1CNC(=O)c1ccc2c(c1)nc1n2CCC(C)C1 (stereo not drawn)	inactive
O=C(Cc1ccc(Br)cc1)N1CCN(c2ccccn2)CC1	inactive
O=S1(=O)CCN(Cc2ccccc2Cl)CC1	inactive
COc1ccccc1NC(=O)CC(NCCN(C)C)C(=O)O (stereo not drawn)	inactive
O=S1(=O)CCN2C(=N1)SC1=C2CCN(Cc2ccccc2)C1	inactive
CCCn1c(=O)c2ccccc2n2c(SCC(=O)/C(C#N)=C(\C)N)nnc12	inactive
Cc1cccc(N=C2NN=C(c3c[nH]c4ccccc34)CS2)c1	inactive
CCc1cc2c(=O)n(-c3ccccc3)c(SCC(=O)O)nc2s1	inactive
Cc1ccccc1S(=O)(=O)N1[C@@H](c2cccc(Cl)c2)C(C(=O)O)=CC[C@H]1c1ccc(Cl)cc1	inactive
CC(=O)N1CCN(Cc2cc(=O)oc3cc(C)ccc23)CC1	inactive
CN1c2ccc(C=O)c3c(C=O)ccc(c23)N(C)C1(C)C	7.31 µM (active)
Cc1ccc(C)c(S(=O)(=O)N2CC(=O)Nc3ccccc32)c1	inactive
Cn1cccc1C(=O)OCC(=O)NCCc1ccccc1	inactive
S=C(NCC1COc2ccccc2O1)Nc1ccc(Br)cc1 (stereo not drawn)	23.1 µM (active)
O=C(CSC(=S)N1CCCCC1)c1c(F)cccc1F	8.2 µM (active)
CC(C)N(C(=O)COC(=O)c1ccccc1C(=O)N1CCN(c2ccc(F)cc2)CC1)C(C)C	inactive

Compound	Potency
COc1ccc(F)c(CN2CCC3(CCC(CNC(=O)c4ccn(C)n4)O3)CC2)c1 (stereo not drawn)	inactive
CCN(CC)CCn1c(=S)[nH]c2ncccc2c1=O	inactive
CCC1CCCCN1C(=O)Cn1c(=O)n(CCCCCC(=O)NCc2ccccc2)c(=O)c2sccc21 (stereo not drawn)	13 µM (active)
CCOC(=O)[C@]12CCC=C1N(Cc1ccccc1)C(=O)[C@H](CC(=O)N1CCCC1)C2	inactive
O=C(c1ccc2c(c1)OCCO2)C1CCN(S(=O)(=O)c2cccc(F)c2)CC1	inactive
COCCCn1c(SCC(=O)Nc2ccccc2)nnc1-c1ccncc1	inactive
Cc1ccc(S(=O)(=O)N2[C@@H](c3cccc4ccccc34)C(C(=O)O)=C[C@H]2C(C)(C)C)cc1	inactive
NC(=O)C1(N2CCCCC2)CCN(C2CC(=O)N(Cc3ccc(N4CCCC4=O)cc3)C2=O)CC1 (stereo not drawn)	inactive
Cc1ccc(C(=O)NCC(=O)NC2CC2)cc1	inactive
Cc1ccc(-n2nc(N)c3c(=O)oc(N(C)C)nc32)cc1	inactive
O=c1ccc(-c2ccc(S(=O)(=O)Nc3ccccc3)o2)n[nH]1	inactive
Cc1ccccc1Nc1nc(-c2cccnc2)cs1	inactive
Cc1cc(C)cc(NS(=O)(=O)c2ccc(F)cc2)c1	inactive
CC(/C=N/NC(=O)c1cc(-c2ccc3ccccc3c2)n[nH]1)=C\c1ccco1	23.1 µM (active)
COc1ccccc1CNC(=O)C1CCN(S(=O)(=O)c2ccc3c(c2)OCCO3)CC1	inactive
CCCCN1CC(c2nc3ccccc3n2CCCCOc2ccc(C)cc2C)CC1=O (stereo not drawn)	5.8 µM (active)
Cc1cccc(NC(=O)Cn2cc(S(=O)(=O)Cc3ccccc3Cl)c3ccccc32)c1	20.6 µM (active)
COc1ccc(N(CC(=O)Nc2ccc(F)c(F)c2)S(=O)(=O)c2c(C)[nH]c(=O)[nH]c2=O)cc1	inactive
CC(CN1CCOCC1)c1ccccc1 (stereo not drawn)	inactive
CCOc1ccccc1NC(=O)Cc1cccs1	inactive
Cc1ccccc1NC(=O)C1CCCN(C(=O)NCc2ccccc2)C1 (stereo not drawn)	inactive
COc1ccc(-n2ncc3c2CC(C)(C)CC3NC(=O)CCc2c(C)nn(C)c2C)cc1 (stereo not drawn)	inactive
CC(C)OC(=O)CN1C(=O)C(=O)c2ccccc21	13 µM (active)
COCCN(C(=O)c1ccccc1F)c1c(N)n(Cc2ccccc2)c(=O)[nH]c1=O	inactive
COc1ccc2c(C)cc(SCC(=O)NCC3CCCO3)nc2c1 (stereo not drawn)	inactive
CC(C)(C)Nc1c(N)c(=O)oc2ccccc12	inactive
